Measured values as given in the supplement of paper PMC6555819.

Experiments:
Assay in all cases: PBM binding z-score (relative to random genomic background probes); higher = stronger binding; sequences stand for … in GC…GCGATTGACAGCGTAGAATGAAGG
[1] = tested on: FXR:RXRa (NR concentration 270 nM, RXRa partner concentration 90 nM)
Summary of the method: (§1)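 Binding z-scores take random background probes as their reference. They come from custom Agilent 4×180K protein-binding microarrays incubated 1 h with ligand-free nuclear receptor dimers, with antibodies against each partner (one per run) detecting binding. Scanned fluorescence was regression-normalized.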

[2] = tested on: LXRa:RXRa (NR concentration 270 nM, RXRa partner concentration 90 nM)
Summary of the method: as §1

[3] = tested on: LXRa homodimer (NR concentration 270 nM)
Summary of the method: as §1

[4] = tested on: LXRb:RXRa (NR concentration 270 nM, RXRa partner concentration 90 nM)
Summary of the method: as §1

[5] = tested on: LXRb homodimer (NR concentration 270 nM)
Summary of the method: as §1

[6] = tested on: PPARa:RXRa (NR concentration 270 nM, RXRa partner concentration 90 nM)
Summary of the method: as §1

[7] = tested on: PPARg:RXRa (NR concentration 180 nM, RXRa partner concentration 90 nM)
Summary of the method: as §1

[8] = tested on: PPARg:RXRa 270nM:90nM, anti-RXR (NR concentration 270 nM, RXRa partner concentration 90 nM)
Summary of the method: as §1

[9] = tested on: PPARg:RXRa 30nM:10nM, anti-RXR (NR concentration 30 nM, RXRa partner concentration 10 nM)
Summary of the method: as §1

[10] = tested on: PPARg:RXRa 90nM:30nM, anti-RXR (NR concentration 90 nM, RXRa partner concentration 30 nM)
Summary of the method: as §1

[11] = tested on: PPARg:RXRa DBDmut IVT, anti-RXR (DBD mutation: RXRa K156A/R161A, NR concentration 270 nM, RXRa partner concentration 90 nM)
Summary of the method: as §1

[12] = tested on: PPARg:RXRa IVT, anti-PPARg (NR concentration 270 nM, RXRa partner concentration 90 nM)
Summary of the method: as §1

[13] = tested on: PPARg DBDmut:RXRa IVT, anti-PPARg (DBD mutation: PPARg1 K132A/R137A, NR concentration 270 nM, RXRa partner concentration 90 nM)
Summary of the method: as §1

[14] = tested on: PPARg DBDmut IVT, anti-PPARg (DBD mutation: PPARg1 K132A/R137A, NR concentration 270 nM)
Summary of the method: as §1

[15] = tested on: PPARg homodimer (NR concentration 180 nM)
Summary of the method: as §1

[16] = tested on: PXR:RXRa (NR concentration 270 nM, RXRa partner concentration 90 nM)
Summary of the method: as §1

[17] = tested on: PXR homodimer (NR concentration 270 nM)
Summary of the method: as §1

[18] = tested on: RARa:RXR (NR concentration 270 nM, RXRa partner concentration 90 nM)
Summary of the method: as §1

[19] = tested on: RARa homodimer (NR concentration 270 nM)
Summary of the method: as §1

[20] = tested on: RARb:RXRa (NR concentration 270 nM, RXRa partner concentration 90 nM)
Summary of the method: as §1

| Sequence | PBM binding z-score [1] | PBM binding z-score [2] | PBM binding z-score [3] | PBM binding z-score [4] | PBM binding z-score [5] | PBM binding z-score [6] | PBM binding z-score [7] | PBM binding z-score [8] | PBM binding z-score [9] | PBM binding z-score [10] | PBM binding z-score [11] | PBM binding z-score [12] | PBM binding z-score [13] | PBM binding z-score [14] | PBM binding z-score [15] | PBM binding z-score [16] | PBM binding z-score [17] | PBM binding z-score [18] | PBM binding z-score [19] | PBM binding z-score [20] |
| --- | --- | --- | --- | --- | --- | --- | --- | --- | --- | --- | --- | --- | --- | --- | --- | --- | --- | --- | --- | --- |
| CCTACTGGGCAATCAGGTCATTGATATCAACGTT | 0.891 | 1 | 0.766 | 1.27 | -0.496 | 2.26 | 1.34 | 2.44 | 0.371 | 1.25 | 2.45 | 3.55 | 0.181 | -0.716 | 0.487 | 1.48 | 0.775 | 1.95 | 0.376 | 1.69 |
| TCAGACAGGTGAAGGTAATTCAGGTACGCAGTCG | 1.15 | 1.22 | -0.0461 | 1.11 | 0.0602 | 1.41 | 0.743 | 2.25 | 3.9 | 3.02 | 2.77 | 1.13 | 0.166 | 0.166 | 1.05 | 0.684 | 0.0937 | 1.21 | 0.385 | 1.08 |
| AGAACCAGGGCACGCTGAGTTGATAGCAGAGTAG | -0.172 | 0.136 | -0.611 | -0.397 | -1.03 | 1.29 | 1.55 | 1.19 | -0.116 | 0.466 | 4.22 | 3.95 | 0.0191 | -0.605 | -0.0465 | 0.357 | -0.341 | 0.14 | -0.234 | 1.34 |
| TCATATAGGTAAAAGGTTAAAGTCGGTGTGGTAA | 3.06 | 3.43 | 1.29 | 3.39 | 0.553 | 5.77 | 10.2 | 8.8 | 9.29 | 9.7 | 4.98 | 5.34 | 1.14 | 1.22 | 2.21 | 3.01 | 1.15 | 4.32 | 2.65 | 2.64 |
| ACTGTTAGTTGAGACGAGGGCAACCGATAGGTTG | 0.919 | 0.0939 | -0.0594 | 0.0493 | 0.747 | 0.275 | 0.412 | -0.13 | -0.0644 | 0.0713 | -0.176 | 0.773 | 0.909 | 0.848 | 0.542 | 1.2 | 0.0894 | 0.667 | 0.756 | 1.21 |
| GCTATTAGTTGAAAGAGCAACCGAATGATTCTCG | -0.368 | -0.335 | -0.0598 | -0.509 | -0.535 | 0.321 | 0.704 | 1.95 | 0.137 | 1.51 | 0.238 | -0.404 | 0.37 | 0.517 | 0.13 | -0.39 | -0.276 | -0.118 | 0.294 | -0.146 |
| CGCCAAAGTTCAACTAAGGTAACGTAAAGCACGC | 5.71 | 6.43 | 4.61 | 4.35 | 2.19 | 5.16 | 4.03 | 5.02 | 1.67 | 3.91 | 0.771 | 1.55 | 0.546 | 0.253 | 3.81 | 5.66 | 5.04 | 4.28 | 2.96 | 5.16 |
